Sm TGR block: qHTS Assay for the Inhibitors of Schistosoma Mansoni Peroxiredoxins; Schistosoma mansoni thioredoxin glutathione reductase (TGR), Q962Y6; purified TGR, DTNB reduction, TNB absorbance 405 nm; Potency, µM (highest dose often 114 µM), inactives show top-dose activity change, negative = inhibition, hits mostly inhibitors; actives 3% (n = 360,000); note: potency is the fitted concentration of half-maximal effect; nearly all actives have a fitted effect of over 60% in size
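TGR 20 nM + NADPH 100 uM (dispensed conc.), cpd preinc 15 min RT; start with NADPH (500 uM addition) then DTNB (15 mM addition). Kinetic TNB absorbance, 405 nm filter. Four-parameter Hill fit across titration.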
FMDV antiviral: High Throughput Screening for Foot and Mouth Disease Virus Antivirals. FMDV antiviral cell-based qHTS. actives 1.2% (n = 410,000). Potency, µM (doses to about 57.9 µM), for the others: at the highest dose activity change, negative = inhibition, usual class: inhibitors. AID 1159524, 2015; calls by dose curve; tested in HEK293T cells; note: read-out not given here; potency is the fitted concentration of half-maximal effect; nearly all actives have a fitted effect of over 45% in size
VACV Venus inh: qHTS for Stage-Specific Inhibitors of Vaccinia Orthopoxvirus: Venus Reporter Primary qHTS; Vaccinia virus Venus reporter expression, fluorescence; Potency, µM (top dose mostly 36.5 µM), for the others: top-dose activity change, negative = inhibition, most hits filed as inhibitors; actives 0.46% (n = 330,000); AID 720580, 2013; calls by dose curve; tested in A549 cells; note: potency is the fitted concentration of half-maximal effect; nearly all actives have a fitted effect of over 30% in size
HCV inh: qHTS Assay for Inhibitors of Hepatitis C Virus (HCV); AID 651820, 2012; Potency, µM (titrated, usually from 41.8 µM), for the others: top-dose activity change, negative = inhibition, most hits filed as inhibitors; Huh7.5.1 HCVcc-Cre infection, luciferase reporter, 44 h; actives 3.4% (n = 340,000); note: potency is the fitted concentration of half-maximal effect
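After 44 h co-culture of compound, cells and HCVcc-Cre (~0.5 moi), substrate is added for 15 min at room temperature and luciferase measured over 15 sec. Cells were seeded at 1,000/well and pre-cultured 4 h.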
HCMV inh: qHTS Assay for inhibitors of the human cytomegalovirus (HCMV) | HFF cells, HCMV-luciferase reporter, 72 h; active compounds read low | activity change, negative = inhibition, % at 57.5 µM | actives 4.5% (n = 410,000) | AID 1259415, 2018; in the data active = activity change below about -60%; inconclusive = no clear call, values can overlap the other calls; inactive = above about -39%
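Two compound doses tested in HFFs infected with HCMV-luciferase, MOI 1 PFU/cell, 72 h at 37C. Lysate luminescence read with OneGlo; data normalized against buffer-only and 10uM Salinomycin inhibitor controls.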
Vaccinia mCherry: qHTS for Stage-Specific Inhibitors of Vaccinia Orthopoxvirus: mCherry Reporter Primary qHTS; Vaccinia virus mCherry reporter infection, fluorescence; actives 0.63% (n = 310,000); Potency, µM (top dose mostly 36.5 µM), for inactives: top-dose activity change, negative = inhibition, actives largely listed as inhibitors; calls by dose curve; tested in A549 cells; note: potency is the fitted concentration of half-maximal effect; nearly all actives have a fitted effect of over 35% in size
The depositor's hits bear a star; i = inactive; ? = inconclusive; nt = no result shown. Compounds with a hit are over-represented: about 9.3% of the library has one in this group of screens. Unless noted, calls come from the whole dose curve; as a rule, active = well fitted curve in the direction sought with a large enough effect; inconclusive = small, poorly fitted or top-dose-only effect, or another doubt; inactive = no such curve, though single readings can be large; an effect the other way counts as inactive or inconclusive. % is set by controls: 0 for no effect and ±100 for the full control effect.

SMILES | Sm TGR block | FMDV antiviral | VACV Venus inh | HCV inh | HCMV inh | Vaccinia mCherry
Cc1ccc(/C=N/NC(=O)CSc2nc3ccccc3c(=O)n2-c2ccccc2)s1 | 4% | -2% | -3% | -4% | 10 | -10%
CCc1ccc(-c2nc(CN3CCCC(C(=O)NCCc4ccc(OC)c(OC)c4)C3)c(C)o2)cc1 (stereo unspecified) | -15% | 22µM* | nt | 8.9µM* | -92* | nt
Cc1cnc(C(=O)OC(C)C(=O)Nc2ccc(Cl)cn2)cn1 (stereo unspecified) | 1% | -16% | 1% | ? | 4 | -7%
COc1ccc(OC)c(C2Nc3c(Cl)ccc(C(=O)O)c3C3C=CCC32)c1 (stereo unspecified) | 1.6µM* | -12% | 0% | 11% | -21 | -10%
CC(C)OCCCNC(=O)c1ccncc1 | -5% | 1% | -10% | nt | -7 | -6%
CCOC(=O)c1c(NC(=O)CN2CCN(C(=O)c3ccco3)CC2)sc(C)c1C | 1% | -25% | ? | nt | -3 | ?
COC(=O)[C@@]1(Cc2ccccc2)[C@H]2C(=O)N(Cc3ccccc3)C(=O)[C@H]2[C@H]2CN=C(SC)N21 | nt | 0% | -14% | 9% | -12 | ?
Cc1nn2cc(-c3ccc(N)cc3)nc2s1 | -17% | 29% | -10% | 3% | 15 | -19%
Oc1ccc2c3c1O[C@H]1c4[nH]c5ccccc5c4C[C@@]4(O)[C@@H](C2)N(CC2CC2)CC[C@]314 | 45µM* | -12% | -25% | ? | 16 | -9%
C/C(=N\NC(=O)c1c[nH]c2ccccc12)c1ccc(C)s1 | -7% | 18% | -11% | -3% | 46 | -26%
COc1ccc(-n2c(-c3ccc(Br)cc3)n[nH]c2=S)cc1 | -5% | -13% | nt | 0% | 7 | nt
CCCCCCCC(=O)N/N=C/c1ccc([N+](=O)[O-])o1 | ? | -15% | nt | ? | ? | nt
C=C1C(=O)OC2CC1C(O)CC(C)=CCCC(C)=CC(O)CC2C (stereo unspecified) | nt | 7.9µM* | 11µM* | 7.1µM* | -34 | ?
COC(=O)c1cn(NC(=O)Cc2cccc(C(F)(F)F)c2)c(=O)c2ccccc12 | -3% | -1% | -1% | 5% | 23 | -4%
COc1ccc(C2=NN(CN3C(=O)C(=O)c4ccccc43)C(c3ccc(Br)cc3)C2)cc1 (stereo unspecified) | -24% | nt | -5% | 10µM* | -20 | i
Cc1noc(C)c1C(=O)NCc1ccccc1F | 10% | 10% | -13% | 4% | -69* | i
O=C(C1CCCC1)N1CCN=C1SCc1cccc([N+](=O)[O-])c1 | 16% | -28% | -13% | ? | -18 | -16%
CC(C)(C)c1nc2ccccc2c2nnc(SCC(=O)Nc3nc4ccccc4s3)n12 | 17% | ? | -23% | 13µM* | 10 | -21%
CCN(CC)S(=O)(=O)c1ccc2[nH]cc(C(=O)NCCC3=CCCCC3)c(=O)c2c1 | -32% | 14µM* | ? | 11µM* | -83* | nt
C[C@@H]1CN([C@@H](C)CO)C(=O)CCCn2nncc2CO[C@H]1CN(C)C(=O)Nc1cccc2ccccc12 | nt | -13% | -13% | nt | -3 | -5%
C=CCC(CC=C)(CNC(=O)C(=O)Nc1ccc(C(=O)OCC)cc1)c1ccccc1 | -1% | 0% | -11% | nt | 22 | i
O=C(CNC(=O)c1cccs1)N/N=C/c1ccc(O)cc1O | -2% | 18% | 1% | 5% | -3 | -8%
COc1ncccc1-c1nnn(-c2ccc(Cl)nc2)n1 | 25µM* | 78% | -6% | 10% | 100 | -9%
O=C(CSc1nnc(-c2ccncc2)n1Cc1ccco1)Nc1nc(-c2ccccc2)cs1 | ? | 18µM* | -30% | 10µM* | -5 | -10%
CC(/C=C/c1ccco1)=N/NC(=O)c1ccc(C)nc1 | 45µM* | -5% | -17% | 12% | 52 | -16%
COc1ccc(C2=Nc3ccccc3N(C(=O)c3ccc4ncccc4c3)C2C(=O)NC2CCCC2)cc1 (stereo unspecified) | nt | 41% | -25% | nt | -78* | ?

Assay outcomes deposited in PubChem BioAssay by National Center for Advancing Translational Sciences (NCATS).
